These results are taken from the supplement of paper PMC6555819.

The first assay deals with RARb homodimer (NR concentration 270 nM). The experiment in a line: PBM binding z-score (relative to random genomic background probes); higher = stronger binding; sequences stand for … in GC…GCGATTGACAGCGTAGAATGAAGG
In a few lines:
(§1)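 The probes on custom Agilent 4×180K protein-binding microarrays were double-stranded, with 34-nt variable regions bearing direct-repeat seeds, single-nucleotide variants, half-site ablations and random human genomic background sequences. Incubation lasted 1 h with ligand-free nuclear receptor dimers in PBS pH 7.4, 2% milk, 0.02% Triton X-100, 1 mM DTT, 0.2 mg/mL BSA and 0.4 mg/ml salmon testes DNA. Antibodies against each partner (one per run) detected bound dimers, and fluorescence scans were regression-normalized. Binding z-scores take the random background probes as reference.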
As to CCTAGTTGGTCAAGGTAACACACGCTATAGGTAC, the PBM binding z-score was 1.22.
Still for that read-out and setting: as for CGAACTAGGACAAAGGACAGTGAAAGGCGACGTA, the figure is 0.856; as for CGAACTACGTCACCAGGACAGTGAAGAGGTTGGA, 0.196.
With CCTACTGGGCCATTAAGAGGTCATTGATCATATG, the PBM binding z-score was determined as 3.96.
Still for that read-out and setting: as for ATATGTAGGTTAGCGGGGGTCATTCAGACTAGGC, the figure is 4.17; as for CCGAGTAGGTTACGAGGGGGCGTTCAGTGCGAAT, 1.42; as for CCGAGTAGGTTACGAGGCGGCATTCAGTGCGAAT, 0.155.
Still for that read-out and setting: as for ATCTCTAGGTAAAGTTCAGCGAAAGATCGATAGA, the figure is 2.94; as for CTCGAAAGGTCGTGCTTAGGTGAGTATACCAAAC, 3.07; as for TCTCGGAGGACACGAAAGGGCAGAGCTCGACATC, 2.21.
The same measure, in the same setting: then CTATGTAGGTTAAGGGGGTCATTGAGTTTGAAAG, with 4.02; and TATACTGGGTCAAAGGCCAGAGTACGAATGTCGA, with 2.9.
For CCCAGTAGGTTACGAGGGGGCATTCAGTGCGAAT, the PBM binding z-score was 2.13.
Still for that read-out and setting: then ATCTCTAGGTTAAAGTTCAGTGAATCCCGAGGAT, with 2.94; and CGAACTAGGTCACCAGGACAGTGAGGAGGTTGGA, with 3.41.
The same measure, in the same setting: as for ATGTGTAGGTTAGGGTCATTCAGAAAGTAGGGAA, the figure is 3.9.
On the same count and under the same terms, then CGATCTAGGTCAAAGGACAGTGAAAGGCGACGTA, with 2.74.

In the next assay the test system is RARg:RXRa (NR concentration 270 nM, RXRa partner concentration 90 nM). Described as above. In a few lines: as §1
The sequence CTATGTAGGTTAAGCGGGTCATTCAGTTTGAAAG showed a PBM binding z-score of 2.62.
In turn, TAGCCTCGGTCATTCAGGGGCCAGTATAGAAAGC registered a PBM binding z-score of 3.5.
On the same count and under the same terms, then AGTCAAAGTTCTTCTAGGTAACGTAAGATATGCT, with 0.404; and CTCGAAAGGTCGAGCTCAGGTGAGTATACCAAAC, with 4.89; and CAAACTAGGTCACCGTAAGGTCAAAGTCCGCATG, with 8.26.
Sequence CGTCCAAGGTCAATGTTAGGTCAGTGAAAGCATT gave a PBM binding z-score of 7.45.
The same measure, in the same setting: then CCGAGTAGGTTACGAGGGGGAATTCAGTGCGAAT, with 1.53; and CCGACGGGGGCAGAAAGGTTACCATACCATCCGG, with 4.2.
The sequence CGTCAAAGTTCAAGGTAAAGTAACAGAAAGCAGC came in with a PBM binding z-score of 5.19.
Still for that read-out and setting: then CCTACTGGGCCATTCAGAGGTCATCGATCATATG, with 4.89; and CGTCGAAGGTCAATGCTAGGTCAGTGAAAGCATT, with 7.62.
The same measure, in the same setting: then CCGAGTAGGTTACGAGGGGGCATTCATTGCGAAT, with 3.01.
The same measure, in the same setting: as for CAAAGTAGGTCACCGGAAGGTCAAAGTCCGCATG, the figure is 8.47; as for TCGAGTAGGTTACGGGGTCATTCAGGGATGAAGA, 5.96; as for CGAACTATGTCACCAGGACAGTGAAGAGGTTGGA, 0.591.
As to CTATCTAGGTTAAGGGGGTCATTCAGTTTGAAAG, the PBM binding z-score was determined as 5.18.
On the same count and under the same terms, as for TTACCAAGGTGAAAGGTCGTTGAGGCACGCCTTG, the figure is 4.52; as for TCGAGTAGGTTATGGGGGCATTCAGGGATGAAGA, 2.62.
The same measure, in the same setting: as for CGAACTAGGTCACCAGGACAATGAAGAGGTTGGA, the figure is 4.27; as for CGAACTAGGTCACCAGGACACTGAAGAGGTTGGA, 4.62; as for CGGACTGGGGCAAAGGTTACCATACTCAGTACGA, 3.75.
For TCGAGTAGGGTACGGGGGCATTCAGGGATGAAGA, the PBM binding z-score came to 2.33.
For CCTAGTTGGTCAAGGTAACACACGCTATAGGTAC, the PBM binding z-score was 0.88.
Same read-out and setting: then CGAACTAGGACAAAGGACAGTGAAAGGCGACGTA, with 0.618; and CGAACTACGTCACCAGGACAGTGAAGAGGTTGGA, with 0.119.
In turn, CCTACTGGGCCATTAAGAGGTCATTGATCATATG returned a PBM binding z-score of 3.93.
On the same count and under the same terms, as for ATATGTAGGTTAGCGGGGGTCATTCAGACTAGGC, the figure is 5.25; as for CCGAGTAGGTTACGAGGGGGCGTTCAGTGCGAAT, 2.52.
Still for that read-out and setting: then CCGAGTAGGTTACGAGGCGGCATTCAGTGCGAAT, with 0.238.
Turning to ATCTCTAGGTAAAGTTCAGCGAAAGATCGATAGA, the PBM binding z-score is 2.55.
Same read-out and setting: as for CTCGAAAGGTCGTGCTTAGGTGAGTATACCAAAC, the figure is 5.09; as for TCTCGGAGGACACGAAAGGGCAGAGCTCGACATC, 1.52; as for CTATGTAGGTTAAGGGGGTCATTGAGTTTGAAAG, 5.46.
On the same count and under the same terms, as for TATACTGGGTCAAAGGCCAGAGTACGAATGTCGA, the figure is 3.96.
The same measure, in the same setting: as for CCCAGTAGGTTACGAGGGGGCATTCAGTGCGAAT, the figure is 3.35; as for ATCTCTAGGTTAAAGTTCAGTGAATCCCGAGGAT, 3.52.
The sequence CGAACTAGGTCACCAGGACAGTGAGGAGGTTGGA had a PBM binding z-score of 4.5.
Sequence ATGTGTAGGTTAGGGTCATTCAGAAAGTAGGGAA returned a PBM binding z-score of 4.4.
Same read-out and setting: then CGATCTAGGTCAAAGGACAGTGAAAGGCGACGTA, with 3.63.

The next assay relates to RARg homodimer (NR concentration 270 nM). The assay is described as above. In a few lines: as §1
In turn, CTATGTAGGTTAAGCGGGTCATTCAGTTTGAAAG came in with a PBM binding z-score of 1.94.
Same read-out and setting: as for TAGCCTCGGTCATTCAGGGGCCAGTATAGAAAGC, the figure is 3.37.
On the same count and under the same terms, then AGTCAAAGTTCTTCTAGGTAACGTAAGATATGCT, with 0.586.
On the same count and under the same terms, then CTCGAAAGGTCGAGCTCAGGTGAGTATACCAAAC, with 4.58.
CAAACTAGGTCACCGTAAGGTCAAAGTCCGCATG returned a PBM binding z-score of 7.64.
On the same count and under the same terms, then CGTCCAAGGTCAATGTTAGGTCAGTGAAAGCATT, with 6.89; and CCGAGTAGGTTACGAGGGGGAATTCAGTGCGAAT, with 1.1; and CCGACGGGGGCAGAAAGGTTACCATACCATCCGG, with 3.58.
The same measure, in the same setting: then CGTCAAAGTTCAAGGTAAAGTAACAGAAAGCAGC, with 6.06; and CCTACTGGGCCATTCAGAGGTCATCGATCATATG, with 3.64; and CGTCGAAGGTCAATGCTAGGTCAGTGAAAGCATT, with 6.84.
On the same count and under the same terms, as for CCGAGTAGGTTACGAGGGGGCATTCATTGCGAAT, the figure is 2.09; as for CAAAGTAGGTCACCGGAAGGTCAAAGTCCGCATG, 7.72.
TCGAGTAGGTTACGGGGTCATTCAGGGATGAAGA showed a PBM binding z-score of 4.05.
Same read-out and setting: as for CGAACTATGTCACCAGGACAGTGAAGAGGTTGGA, the figure is 0.719.
The same measure, in the same setting: then CTATCTAGGTTAAGGGGGTCATTCAGTTTGAAAG, with 4.36; and TTACCAAGGTGAAAGGTCGTTGAGGCACGCCTTG, with 2.03.
The same measure, in the same setting: as for TCGAGTAGGTTATGGGGGCATTCAGGGATGAAGA, the figure is 1.29; as for CGAACTAGGTCACCAGGACAATGAAGAGGTTGGA, 5.1.
The sequence CGAACTAGGTCACCAGGACACTGAAGAGGTTGGA displayed a PBM binding z-score of 5.4.
Same read-out and setting: as for CGGACTGGGGCAAAGGTTACCATACTCAGTACGA, the figure is 1.9; as for TCGAGTAGGGTACGGGGGCATTCAGGGATGAAGA, 1.97; as for CCTAGTTGGTCAAGGTAACACACGCTATAGGTAC, 1.36.
Consider CGAACTAGGACAAAGGACAGTGAAAGGCGACGTA, for which the PBM binding z-score is 1.24.
Same read-out and setting: then CGAACTACGTCACCAGGACAGTGAAGAGGTTGGA, with 0.277.
Still for that read-out and setting: then CCTACTGGGCCATTAAGAGGTCATTGATCATATG, with 2.81; and ATATGTAGGTTAGCGGGGGTCATTCAGACTAGGC, with 4.26; and CCGAGTAGGTTACGAGGGGGCGTTCAGTGCGAAT, with 1.89.
Still for that read-out and setting: as for CCGAGTAGGTTACGAGGCGGCATTCAGTGCGAAT, the figure is 0.173; as for ATCTCTAGGTAAAGTTCAGCGAAAGATCGATAGA, 2.95.
Take CTCGAAAGGTCGTGCTTAGGTGAGTATACCAAAC: the PBM binding z-score stood at 3.82.
TCTCGGAGGACACGAAAGGGCAGAGCTCGACATC displayed a PBM binding z-score of 2.06.
On the same count and under the same terms, as for CTATGTAGGTTAAGGGGGTCATTGAGTTTGAAAG, the figure is 4.18; as for TATACTGGGTCAAAGGCCAGAGTACGAATGTCGA, 3.88.
Sequence CCCAGTAGGTTACGAGGGGGCATTCAGTGCGAAT registered a PBM binding z-score of 2.76.
Consider ATCTCTAGGTTAAAGTTCAGTGAATCCCGAGGAT, for which the PBM binding z-score came out at 3.27.
On the same count and under the same terms, as for CGAACTAGGTCACCAGGACAGTGAGGAGGTTGGA, the figure is 5.36.
On the same count and under the same terms, as for ATGTGTAGGTTAGGGTCATTCAGAAAGTAGGGAA, the figure is 3.74; as for CGATCTAGGTCAAAGGACAGTGAAAGGCGACGTA, 4.58.
